system: RARa homodimer (NR concentration 270 nM); assay: PBM binding z-score (relative to random genomic background probes); higher = stronger binding; sequences stand for … in GC…GCGATTGACAGCGTAGAATGAAGG
In short: (§1)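 Binding z-scores take random background probes as their reference. They come from custom Agilent 4×180K protein-binding microarrays incubated 1 h with ligand-free nuclear receptor dimers, with antibodies against each partner (one per run) detecting binding. Scanned fluorescence was regression-normalized.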

Sequence	PBM binding z-score
CTCCAAAGGTCGTGCTCAGGTGAGTATACCAAAC	0.196
TAGCCAAGGTCATGGGCCAGTATACCACGCGAAC	0.369
CGAACTACGTCAGAACAGGACAGTGAAGGATGAT	-0.0605
ATATGTTGGTTATCGGGTCATTCAGTTTGCGCAT	2.08
ACAGACAGGTTATGAAGGTAACTCAGGCTATCAT	0.217
CCGACTGGGGCAGAAAGGATACCATACCATCCGG	-0.437
TCACGGAGGACACGAAAGGTCAGAGCTCGACATC	1.27
TGTCAAAGTTCAAAGGCAACGTAAGTATCCACAC	1.3
CCTCGCAGGCCAATCTGGGTCACTCAAGGCTTGA	-0.288
GCGACTGGGGCATCAGCAGGTTACCATTACTTAA	-0.0866
TAGCCTAGGTCATGGGCCAGTATCCCACGCGAAC	-0.117
TCATATAGGTAAAAGGTGAAATTCGGTGTGGTAA	1.72
CCTATTAGATGACCATAAGGGCAACCGAAGCTCG	2.1
AGAACGAGGGCACGCTGAGTTGGTAGCAGAGTAG	-1.12
AGCACGAGGGCAATGAGTTGATAGCACGGGTGGC	-0.029
CCGACTGGGGCATAAAGTTACCATAAGCCAGCCC	-0.145
CGAACTAGGTCATCCAGGACAGTAAATACATTGA	0.413
ATCTCTAGGTGAAGATAGTTCAGTGAATGCAAAT	0.811
ACTATTAGTTGACTTGGGGCAACCGATACGACGC	0.466
TAGCTTAGGTCATTGGGCCAGTATAGTACGCATC	0.063

Sequence	PBM binding z-score
AGAATGCGGTTATTAAGATCAGGGAATTGCGGTC	0.329
TCTTGTAGATAAGCAGGTTAAGAAAGCTGGCCAA	0.154
GCATATAGGTAATACAAGGTGAAAGTTCGATTGT	1.1
GATACAGGGTCAAGGCCAGACTACGCGTATTGAT	0.813
TCGGCTAGGTCAGTTGGTCAGCTAACGAGCTGCC	-0.561
AGTAAAAGTTCAGGACGAGGTAACGTAAAGCACG	0.986
AGAACGAGGGCAATGAGTTGATAACACGGGTGGC	-0.633
TGAATGAGGTTATAAGCTCAGGGAACGTTGCAAA	-1.17
TCTATTAGTTGATTAGGGCATCCGAAACAGCGGA	1.52
ATATGTAGGTTAAGGGTAATTCAGGTTGGTTCGC	2.31
CAAACTAGGTCACAGAGGTCAAATTCCGTGCGTA	3.22
CGAACGAGGGCATGAGTGGATAGCAAATGCCGAT	-0.274
CCGAGTAGGTTATGGGGCATTCCGGCAACGGTGA	0.0897
CGTCCCAGGTCATAGGAGGTCAGTGAAGACAGAT	2.28
TTACCAAGTTGAAGGTCGTTGATCCCTCTGTAGA	0.00913
GCACCAAGGTGAATAGGTCGTTGATGAGTAGGCG	-0.487
ATCGAAAGGTCGTGAGGTGAGTAGACAGAAAGGC	0.372
CGAACTAGGTGATCCAGGACAGTGAATACATTGA	0.271
TCTTGTAGATTAACAGGAGGTTAAGAAAGATCGA	0.212
AGAATGAGGTTATTAATATCAGGGAATTGCGGTC	0.74

system: RARb:RXRa (NR concentration 270 nM, RXRa partner concentration 90 nM); assay: as above
In short: as §1

Sequence	PBM binding z-score
CTCCAAAGGTCGTGCTCAGGTGAGTATACCAAAC	4.08
TAGCCAAGGTCATGGGCCAGTATACCACGCGAAC	5.36
CGAACTACGTCAGAACAGGACAGTGAAGGATGAT	-0.283
ATATGTTGGTTATCGGGTCATTCAGTTTGCGCAT	2.05
ACAGACAGGTTATGAAGGTAACTCAGGCTATCAT	0.899
CCGACTGGGGCAGAAAGGATACCATACCATCCGG	0.0733
TCACGGAGGACACGAAAGGTCAGAGCTCGACATC	4.28
TGTCAAAGTTCAAAGGCAACGTAAGTATCCACAC	4.97
CCTCGCAGGCCAATCTGGGTCACTCAAGGCTTGA	1.67
GCGACTGGGGCATCAGCAGGTTACCATTACTTAA	0.832
TAGCCTAGGTCATGGGCCAGTATCCCACGCGAAC	3.74
TCATATAGGTAAAAGGTGAAATTCGGTGTGGTAA	1.89
CCTATTAGATGACCATAAGGGCAACCGAAGCTCG	1.4
AGAACGAGGGCACGCTGAGTTGGTAGCAGAGTAG	2.46
AGCACGAGGGCAATGAGTTGATAGCACGGGTGGC	2.14
CCGACTGGGGCATAAAGTTACCATAAGCCAGCCC	0.149
CGAACTAGGTCATCCAGGACAGTAAATACATTGA	3.89
ATCTCTAGGTGAAGATAGTTCAGTGAATGCAAAT	1.29
ACTATTAGTTGACTTGGGGCAACCGATACGACGC	0.789
TAGCTTAGGTCATTGGGCCAGTATAGTACGCATC	3.72

Sequence	PBM binding z-score
AGAATGCGGTTATTAAGATCAGGGAATTGCGGTC	-0.0684
TCTTGTAGATAAGCAGGTTAAGAAAGCTGGCCAA	0.0488
GCATATAGGTAATACAAGGTGAAAGTTCGATTGT	0.778
GATACAGGGTCAAGGCCAGACTACGCGTATTGAT	4.6
TCGGCTAGGTCAGTTGGTCAGCTAACGAGCTGCC	3.52
AGTAAAAGTTCAGGACGAGGTAACGTAAAGCACG	3.85
AGAACGAGGGCAATGAGTTGATAACACGGGTGGC	2.05
TGAATGAGGTTATAAGCTCAGGGAACGTTGCAAA	1.04
TCTATTAGTTGATTAGGGCATCCGAAACAGCGGA	0.788
ATATGTAGGTTAAGGGTAATTCAGGTTGGTTCGC	1.69
CAAACTAGGTCACAGAGGTCAAATTCCGTGCGTA	5.4
CGAACGAGGGCATGAGTGGATAGCAAATGCCGAT	1.91
CCGAGTAGGTTATGGGGCATTCCGGCAACGGTGA	0.966
CGTCCCAGGTCATAGGAGGTCAGTGAAGACAGAT	4.5
TTACCAAGTTGAAGGTCGTTGATCCCTCTGTAGA	1.15
GCACCAAGGTGAATAGGTCGTTGATGAGTAGGCG	1.93
ATCGAAAGGTCGTGAGGTGAGTAGACAGAAAGGC	3.9
CGAACTAGGTGATCCAGGACAGTGAATACATTGA	0.0644
TCTTGTAGATTAACAGGAGGTTAAGAAAGATCGA	0.685
AGAATGAGGTTATTAATATCAGGGAATTGCGGTC	1.18
